Assay results taken from PubChem BioAssay (NCATS).
Results filed as inconclusive are left out. Calls of active or inactive are those of the source. Unless noted, calls follow the shape of the full dose curve.

What was measured:
[1] = target: Glucocorticoid receptor (Homo sapiens) (UniProt P04150); experiment: qHTS assay for small molecule agonists of glucocorticoid receptor signaling (AID 588532; active = well fitted curve in the direction sought with a large enough effect in the signal ratio, with a control signal flat; the % refers to the signal ratio;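 also: 100% = dexamethasone at 0.1 µM and 0% = DMSO only wells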); conditions: HeLa MMTV-bla, beta-lactamase ratio, agonist, 18 h; activation: stronger effect = higher value, percent of dexamethasone control, DMSO zero
How it was run: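 Using MMTV-bla HeLa cells in medium with 1% stripped FBS and 25 mM HEPES, compounds were titrated and incubated overnight-length (18 h). Beta-lactamase cleavage of CCF4 was quantified by dual-emission fluorescence.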

[2] = target: Glucocorticoid receptor (Homo sapiens) (UniProt P04150); experiment: qHTS assay for small molecule antagonists of glucocorticoid receptor signaling (AID 588533; active = well fitted inhibition curve with a large enough effect in the signal ratio, with a control signal flat, not every such curve was filed as active; the % refers to the signal ratio;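 also: cells stimulated with 2 nM dexamethasone as agonist; % is scaled to controls: 0 for no effect and ±100 for the full control effect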)
How it was run: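 Antagonist-mode qHTS: compound titrations added to GRE-bla HeLa cells, then dexamethasone 2 nM final; 18 h, 37 C. CCF4 FRET fluorescence normalized to dexamethasone and DMSO; IC50 from Hill fit.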

[3] = target: Peroxisome proliferator-activated receptor delta (Homo sapiens) (UniProt Q03181); experiment: qHTS assay for small molecule agonists of peroxisome proliferator-activated receptor delta signaling (AID 588534);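 also: 0% = DMSO basal wells and 100% = positive control agonist at 10 µM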
How it was run: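 Reporter cells were plated and held 5 hrs at 37 C before compounds were added. After 18 hrs at 37 C, CCF4 dye was loaded for 2 hrs at RT and fluorescence measured.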

[4] = qHTS assay for small molecule antagonists of peroxisome proliferator-activated receptor delta signaling (AID 588535; active = well fitted inhibition curve with a large enough effect in the signal ratio, with a control signal flat, not every such curve was filed as active; the % refers to the signal ratio;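 as to max response: cells co-treated with a PPAR-delta agonist as stimulator during compound exposure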); conditions: HEK293T PPARd-UAS-bla, beta-lactamase FRET ratio, 18 h; 460 nm channel
How it was run: (§1)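 Cell-based beta-lactamase assay in antagonist mode: 4000 HEK293T PPAR-delta-UAS-bla cells per well, 5 hr preincubation then 18 hr compound incubation at 37 C. IC50 obtained by Hill equation fitting.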

[5] = target: Peroxisome proliferator-activated receptor delta (Homo sapiens) (UniProt Q03181); experiment: as above
How it was run: as §1

[6] = target: Peroxisome proliferator-activated receptor gamma (Homo sapiens) (UniProt P37231); experiment: qHTS assay for small molecule agonists of peroxisome proliferator-activated receptor gamma signaling (AID 588536; active = well fitted curve in the direction sought with a large enough effect in the signal ratio, with a control signal flat, not every such curve was filed as active; the % refers to the signal ratio;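 also: 0% = DMSO basal wells and 100% = rosiglitazone at 2 µM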)
How it was run: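 PPAR-gamma-UAS-bla HEK293 cells in medium with 1% charcoal/dextran-treated FBS were exposed to compounds for 16 h at 37 C. Beta-lactamase activity was read with CCF4 substrate (405 nm excitation, 460/530 nm emission).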

[7] = target: Peroxisome proliferator-activated receptor gamma (Homo sapiens) (UniProt P37231); experiment: qHTS assay for small molecule antagonists of peroxisome proliferator-activated receptor gamma signaling (AID 588537; active = well fitted inhibition curve with a large enough effect in the signal ratio, with a control signal flat, not every such curve was filed as active; the % refers to the signal ratio;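 also: reporter cells co-stimulated with 50 nM rosiglitazone agonist during compound treatment; % of control where 0% means no effect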)
How it was run: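 Inhibitors of agonist-stimulated UAS-bla reporter activity were sought in HEK293 cells; rosiglitazone (50 nM) defined full signal and DMSO baseline. Curves fitted to Hill model gave IC50 and efficacy.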

[8] = target: Vitamin D3 receptor (Homo sapiens) (UniProt P11473); experiment: qHTS assay for small molecule antagonists of vitamin D receptor signaling (AID 588541);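 also: receptor activated by calcitriol during compound treatment; series mostly up to about 77 µM; % is scaled to controls: 0 for no effect and ±100 for the full control effect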
How it was run: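 Antagonist-mode beta-lactamase reporter assay: HEK293T VDR-UAS-bla cells were exposed to titrated compound alongside 1-alpha,25-dihydroxyvitamin D3 at 3 nM final for 16 h. Values were normalized to the 50 nM agonist control and DMSO basal, with IC50 and efficacy from Hill equation fits.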

[9] = qHTS assay for small molecule agonists of retinoid X receptor alpha signaling (AID 588544); conditions: HEK293T RXRa-UAS-bla, beta-lactamase reporter, 18 h; 530 nm emission;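 as to activation: 0% = DMSO basal wells and 100% = reference agonist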
[10] = target: Retinoic acid receptor RXR-alpha (Homo sapiens) (UniProt P19793); experiment: as above
[11] = target: Thyroid hormone receptor beta (Homo sapiens) (UniProt P10828); experiment: qHTS assay for small molecule agonists of thyroid hormone receptor beta signaling (AID 588545);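 also: 0% = DMSO only and 100% = 10 nM T3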
How it was run: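 TR-UAS-bla-GripTite HEK 293 cells in medium with 2% charcoal/dextran FBS, 0.1 mM NEAA and 1 mM sodium pyruvate were treated with titrated compounds for 18 hrs at 37 C. Beta-lactamase reporter was read with CCF4 dye (ex 405, em 460/530 nm); EC50 from Hill fits.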

[12] = qHTS assay for small molecule antagonists of retinoid X receptor alpha signaling (AID 588546; active = well fitted inhibition curve with a large enough effect in the signal ratio, with a control signal flat, not every such curve was filed as active; the % refers to the signal ratio;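 also: cells stimulated with 9-cis-retinoic acid as agonist; % is scaled to controls: 0 for no effect and ±100 for the full control effect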); conditions: HEK293T RXRa-UAS-bla, beta-lactamase ratio, antagonist mode; measured here: W530 green channel, cytotoxicity proxy
How it was run: (§2)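 Beta-lactamase reporter inhibition, read as CCF4 fluorescence ratio (ex 405, em 460/530 nm) after 2 h at RT. HEK293T UAS-bla cells, 2500/well, were stimulated with 9-cis-RA at 500 or 100 nM final alongside test compound for 18 h at 37 C.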

[13] = target: Retinoic acid receptor RXR-alpha (Homo sapiens) (UniProt P19793); experiment: as above; conditions: HEK293T RXRa-UAS-bla, beta-lactamase ratio, antagonist mode
How it was run: as §2

[14] = target: Thyroid hormone receptor beta (Homo sapiens) (UniProt P10828); experiment: qHTS assay for small molecule antagonists of thyroid hormone receptor beta signaling (AID 588547; active = well fitted inhibition curve with a large enough effect in the signal ratio, with a control signal flat, not every such curve was filed as active; the % refers to the signal ratio;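 also: cells stimulated with 0.4 nM T3 agonist during compound exposure; series mostly up to about 77 µM; % is scaled to controls: 0 for no effect and ±100 for the full control effect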); conditions: TR-UAS-bla HEK293, beta-lactamase ratio, antagonist mode, 18 h
How it was run: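 Inhibition of T3-driven (0.4nM final) beta-lactamase reporter activity was measured over 0.59 nM to 92 uM compound after 18 h at 37 C. The cells were GripTite HEK293 TR-UAS-bla in charcoal/dextran-stripped serum, with CCF4 ratio read-out and IC50 from Hill fits.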

[15] = qHTS assay for small molecule activators of the nuclear factor-kappa B (NF-kB) signaling pathway (AID 651749; active = well fitted activation curve with a large enough effect in the signal ratio; the % refers to the signal ratio; also: series mostly up to about 77 µM; % of control where 0% means no effect); conditions: NF-kB-bla ME-180 cells, beta-lactamase FRET ratio, 16 h; activation: stronger effect = higher value
How it was run: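 Stably transfected ME-180 line; NF-kB response element upstream of beta-lactamase. Treatment: compound or DMSO, 16 hr. Detection: fluorescent FRET substrate.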

[16] = qHTS assay for environmental chemicals that activate the Aryl hydrocarbon Receptor (AhR) signaling pathway (AID 651777; active = well fitted curve in the direction sought with a large enough effect; an effect the other way counts as inactive or inconclusive; also: % of control where 0% means no effect; nearly all actives have a fitted effect of over 15% in size); conditions: 1A2-DRE human hepatoma cells, luciferase, 24 h; activation: stronger effect = higher value
How it was run: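 Measured luciferase activity, read 30 min after One-Glo addition at room temperature, from human hepatoma cells bearing a dioxin response element–CYP1A2 promoter reporter and exposed to compound for 24 hr at 37 C.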

[17] = target: Peroxisome proliferator-activated receptor alpha (Homo sapiens) (UniProt Q07869); experiment: qHTS assay for small molecule agonists of the peroxisome proliferator-activated receptor alpha (PPARalpha) signaling pathway (AID 651778; active = well fitted curve in the direction sought with a large enough effect; an effect the other way counts as inactive or inconclusive; also: % of control where 0% means no effect); conditions: PathHunter PPARalpha complementation, chemiluminescence, 6 h; max response: stronger effect = higher value
How it was run: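 Chemiluminescence from complemented enzyme reported PPARalpha activation in cells after 6 hr of compound treatment at 37 C. The detection reagent was incubated for 60 min at room temperature, and compounds were scored as agonists.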

[18] = qHTS assay for small molecule agonists of the antioxidant response element (ARE) signaling pathway measured by Nrf2-dependant transcriptional activity (AID 720636; active = well fitted curve in the direction sought with a large enough effect in the repeat runs; an effect the other way counts as inactive or inconclusive;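 also: HepG2 cells with an ARE-driven luciferase reporter; % of control where 0% means no effect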)
How it was run: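 In HepG2 cells engineered with an Nrf2-responsive luciferase gene, ARE induction was quantified as luminescence after 16 hr compound treatment at 37 C.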

[19] = qHTS assay for small molecule agonists of the antioxidant response element (ARE) signaling pathway measured by Nrf2-dependant transcriptional activity - cell viability counter screen (AID 720653; active = well fitted curve in the direction sought with a large enough effect in the repeat runs; an effect the other way counts as inactive or inconclusive; also: % is scaled to controls: 0 for no effect and ±100 for the full control effect); conditions: ARE-bla HepG2 viability, CellTiter-Glo ATP luminescence, 16 h; max response: stronger effect = lower value
How it was run: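 Cytotoxicity counter screen: intracellular ATP quantified by CellTiter-Glo luminescence in the same ARE-bla HepG2 plates, after 16 h compound exposure and a 2 h beta-lactamase substrate step.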

[20] = qHTS assay for cell viability of HEK293 cells (AID 743288; active = well fitted curve in the direction sought with a large enough effect; an effect the other way counts as inactive or inconclusive; also: % is scaled to controls: 0 for no effect and ±100 for the full control effect; nearly all actives have a fitted effect of over 50% in size); conditions: ATP luminescence (CellTiter-Glo), 18 h; max response: stronger effect = lower value
How it was run: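 Luminescent ATP quantitation served as the viability read-out. Cells (parental HEK293, 2,000/well) received compounds after at least 5 h at 37 C and were exposed for 18 h before a 30 min room-temperature reagent step.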

[21] = qHTS assay for cell viability of the p53RE-bla HCT-116 cell line (AID 743292; active = well fitted curve in the direction sought with a large enough effect; an effect the other way counts as inactive or inconclusive; also: % is scaled to controls: 0 for no effect and ±100 for the full control effect; nearly all actives have a fitted effect of over 55% in size)
How it was run: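 Intracellular ATP of p53RE-bla HCT-116 cells measured by luciferase luminescence following 16 h compound incubation at 37 C; DMSO-only wells served as vehicle controls.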

[22] = target: Nuclear receptor subfamily 1 group I member 2 (Rattus norvegicus) (UniProt Q9R1A7); experiment: qHTS assay for small molecule activators of the rat pregnane X receptor (rPXR) signaling pathway (AID 651751; call rule not given here; also: 0% is about no effect); conditions: rPXR reporter cells, luciferase (One-Glo), 24 h
[23] = target: Vitamin D3 receptor (Homo sapiens) (UniProt P11473); experiment: qHTS assay for small molecule agonists of vitamin D receptor signaling (AID 588543);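 also: 0% = DMSO basal and 100% = reference agonist control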
How it was run: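 Measured: β-lactamase reporter activity (CCF4, 405 nm excitation, 460/530 nm emission) in HEK293T VDR-UAS-bla cells after 16 h compound exposure at 37 °C. Normalization against 50 nM 1α,25-dihydroxyvitamin D3 and DMSO; Hill-fit EC50.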

[24] = qHTS assay for small molecule activators of the p53 signaling pathway (AID 651743; active = well fitted activation curve with a large enough effect in the signal ratio, not every such curve was filed as active; the % refers to the signal ratio; also: series mostly up to about 92 µM; % of control where 0% means no effect); conditions: HCT-116 p53RE-bla, beta-lactamase FRET ratio, 16 h; activation: stronger effect = higher value
How it was run: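 Screen for p53 pathway agonists uses stably transfected p53RE-bla HCT-116 cells, 4,000 per well, treated 16 h at 37 C with compounds in DMSO.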

[25] = qHTS assay for small molecule activators of the human pregnane X receptor (PXR) signaling pathway (AID 720659; call rule not given here; also: 0% is about no effect)

Sequence of Peroxisome proliferator-activated receptor gamma (Homo sapiens) (P37231 whole entry, looked up): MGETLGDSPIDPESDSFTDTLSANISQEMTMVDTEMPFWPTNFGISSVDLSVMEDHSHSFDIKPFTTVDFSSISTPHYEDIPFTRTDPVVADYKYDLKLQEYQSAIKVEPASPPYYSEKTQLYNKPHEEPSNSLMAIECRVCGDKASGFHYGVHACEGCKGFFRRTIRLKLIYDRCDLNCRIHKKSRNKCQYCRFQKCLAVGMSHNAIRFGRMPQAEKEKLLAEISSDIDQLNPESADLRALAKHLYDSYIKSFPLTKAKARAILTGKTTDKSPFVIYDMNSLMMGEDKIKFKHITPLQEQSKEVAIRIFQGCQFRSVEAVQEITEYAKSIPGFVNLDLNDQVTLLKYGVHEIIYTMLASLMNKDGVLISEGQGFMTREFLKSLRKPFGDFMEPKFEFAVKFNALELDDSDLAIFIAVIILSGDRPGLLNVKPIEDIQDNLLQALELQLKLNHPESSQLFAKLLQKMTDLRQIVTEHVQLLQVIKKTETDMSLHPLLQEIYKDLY
Sequence of Glucocorticoid receptor (Homo sapiens) (P04150 whole entry, looked up): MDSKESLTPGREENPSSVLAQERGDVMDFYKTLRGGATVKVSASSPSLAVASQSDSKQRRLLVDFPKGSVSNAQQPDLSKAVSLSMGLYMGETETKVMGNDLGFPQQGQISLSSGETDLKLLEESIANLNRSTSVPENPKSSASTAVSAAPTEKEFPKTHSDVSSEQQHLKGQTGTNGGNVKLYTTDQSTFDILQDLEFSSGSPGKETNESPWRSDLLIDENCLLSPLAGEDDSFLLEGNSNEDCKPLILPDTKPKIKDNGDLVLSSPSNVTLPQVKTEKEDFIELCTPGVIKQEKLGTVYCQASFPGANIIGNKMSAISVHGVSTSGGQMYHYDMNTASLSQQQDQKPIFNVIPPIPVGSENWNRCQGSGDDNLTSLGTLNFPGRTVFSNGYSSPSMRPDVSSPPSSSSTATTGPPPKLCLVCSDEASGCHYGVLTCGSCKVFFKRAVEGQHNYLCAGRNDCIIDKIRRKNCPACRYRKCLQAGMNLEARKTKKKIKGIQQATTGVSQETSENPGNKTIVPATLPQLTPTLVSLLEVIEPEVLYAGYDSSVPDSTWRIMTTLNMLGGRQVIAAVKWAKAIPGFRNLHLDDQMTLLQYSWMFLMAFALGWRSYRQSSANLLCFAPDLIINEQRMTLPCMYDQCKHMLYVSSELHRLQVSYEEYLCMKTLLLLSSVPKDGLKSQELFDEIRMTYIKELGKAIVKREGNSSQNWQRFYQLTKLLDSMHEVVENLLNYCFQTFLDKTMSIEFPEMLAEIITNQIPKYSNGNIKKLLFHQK
Sequence of Retinoic acid receptor RXR-alpha (Homo sapiens) (P19793 whole entry, looked up): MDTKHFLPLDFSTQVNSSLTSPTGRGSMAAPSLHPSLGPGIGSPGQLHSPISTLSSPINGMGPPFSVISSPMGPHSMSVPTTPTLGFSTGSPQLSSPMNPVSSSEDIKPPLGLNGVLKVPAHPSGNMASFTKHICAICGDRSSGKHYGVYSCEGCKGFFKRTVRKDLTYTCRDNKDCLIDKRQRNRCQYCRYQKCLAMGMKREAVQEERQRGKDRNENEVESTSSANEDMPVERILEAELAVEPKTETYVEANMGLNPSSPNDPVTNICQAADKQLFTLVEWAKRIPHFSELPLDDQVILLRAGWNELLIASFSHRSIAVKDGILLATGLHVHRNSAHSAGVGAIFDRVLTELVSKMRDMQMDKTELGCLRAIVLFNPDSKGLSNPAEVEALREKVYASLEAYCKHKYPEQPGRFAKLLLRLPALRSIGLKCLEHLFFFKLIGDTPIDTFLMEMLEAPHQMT
Sequence of Peroxisome proliferator-activated receptor delta (Homo sapiens) (Q03181 whole entry, looked up): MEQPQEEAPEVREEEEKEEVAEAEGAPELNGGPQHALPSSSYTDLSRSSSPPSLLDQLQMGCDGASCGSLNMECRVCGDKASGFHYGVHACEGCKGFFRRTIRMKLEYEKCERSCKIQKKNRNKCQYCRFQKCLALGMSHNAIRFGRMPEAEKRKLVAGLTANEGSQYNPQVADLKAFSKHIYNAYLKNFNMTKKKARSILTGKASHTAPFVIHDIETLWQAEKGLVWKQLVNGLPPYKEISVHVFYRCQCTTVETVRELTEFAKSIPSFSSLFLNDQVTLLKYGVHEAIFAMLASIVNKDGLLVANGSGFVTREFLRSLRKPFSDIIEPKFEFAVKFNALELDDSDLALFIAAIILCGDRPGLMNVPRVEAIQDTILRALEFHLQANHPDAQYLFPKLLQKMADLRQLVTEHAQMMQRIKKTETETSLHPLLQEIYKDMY
Sequence of Thyroid hormone receptor beta (Homo sapiens) (P10828 whole entry, looked up): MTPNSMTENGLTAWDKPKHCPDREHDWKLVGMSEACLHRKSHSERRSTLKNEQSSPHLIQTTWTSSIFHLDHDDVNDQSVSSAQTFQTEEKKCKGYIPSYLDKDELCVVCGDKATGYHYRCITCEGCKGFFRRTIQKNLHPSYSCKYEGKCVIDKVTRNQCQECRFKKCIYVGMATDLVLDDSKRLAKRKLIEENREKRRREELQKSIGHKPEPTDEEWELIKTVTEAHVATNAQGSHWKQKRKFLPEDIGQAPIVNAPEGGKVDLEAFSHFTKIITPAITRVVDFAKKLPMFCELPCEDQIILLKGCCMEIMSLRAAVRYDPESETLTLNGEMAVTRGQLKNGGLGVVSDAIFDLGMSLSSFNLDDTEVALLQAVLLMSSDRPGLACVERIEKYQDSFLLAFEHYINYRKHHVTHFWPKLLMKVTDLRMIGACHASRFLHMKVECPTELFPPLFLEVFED
Sequence of Vitamin D3 receptor (Homo sapiens) (P11473 whole entry, looked up): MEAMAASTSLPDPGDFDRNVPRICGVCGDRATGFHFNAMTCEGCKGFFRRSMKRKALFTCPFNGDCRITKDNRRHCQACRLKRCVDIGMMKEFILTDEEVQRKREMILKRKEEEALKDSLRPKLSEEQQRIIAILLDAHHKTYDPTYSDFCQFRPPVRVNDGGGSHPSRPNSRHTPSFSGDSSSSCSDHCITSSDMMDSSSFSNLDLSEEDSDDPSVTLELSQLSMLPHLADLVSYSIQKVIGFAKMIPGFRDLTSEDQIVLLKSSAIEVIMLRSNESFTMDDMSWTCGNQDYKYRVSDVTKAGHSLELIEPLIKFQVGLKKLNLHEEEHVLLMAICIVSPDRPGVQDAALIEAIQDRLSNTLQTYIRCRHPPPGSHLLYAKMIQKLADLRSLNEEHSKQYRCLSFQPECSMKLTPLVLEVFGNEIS
Sequence of Nuclear receptor subfamily 1 group I member 2 (Rattus norvegicus) (Q9R1A7 whole entry, looked up): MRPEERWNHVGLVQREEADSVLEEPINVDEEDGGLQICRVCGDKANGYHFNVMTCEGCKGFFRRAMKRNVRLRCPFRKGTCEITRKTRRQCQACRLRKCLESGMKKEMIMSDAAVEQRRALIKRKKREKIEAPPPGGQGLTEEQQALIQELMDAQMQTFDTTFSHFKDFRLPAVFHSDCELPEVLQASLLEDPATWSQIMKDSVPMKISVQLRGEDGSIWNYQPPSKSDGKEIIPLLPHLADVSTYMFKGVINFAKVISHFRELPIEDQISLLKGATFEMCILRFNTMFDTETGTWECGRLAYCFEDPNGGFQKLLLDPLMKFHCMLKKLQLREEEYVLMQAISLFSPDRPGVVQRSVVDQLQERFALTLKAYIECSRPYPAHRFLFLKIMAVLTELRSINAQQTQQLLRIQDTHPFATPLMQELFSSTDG
Sequence of Peroxisome proliferator-activated receptor alpha (Homo sapiens) (Q07869 whole entry, looked up): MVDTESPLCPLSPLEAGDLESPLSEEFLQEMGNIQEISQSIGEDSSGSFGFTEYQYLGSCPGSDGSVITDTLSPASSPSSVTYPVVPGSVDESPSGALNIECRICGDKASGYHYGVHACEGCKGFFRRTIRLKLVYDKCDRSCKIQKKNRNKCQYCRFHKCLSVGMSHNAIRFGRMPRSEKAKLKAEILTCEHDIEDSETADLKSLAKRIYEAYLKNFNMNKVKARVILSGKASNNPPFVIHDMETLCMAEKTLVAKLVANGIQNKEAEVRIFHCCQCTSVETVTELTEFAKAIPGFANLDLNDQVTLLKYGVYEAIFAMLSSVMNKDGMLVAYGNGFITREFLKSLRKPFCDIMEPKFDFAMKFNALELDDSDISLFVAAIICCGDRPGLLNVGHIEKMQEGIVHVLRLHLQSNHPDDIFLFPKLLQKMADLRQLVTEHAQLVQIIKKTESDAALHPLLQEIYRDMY

CCOP(=S)(Oc1cnc(C(C)(C)C)nc1)OC(C)C (stereo not drawn)
-24.6%: max response [4]
inactive: activation [1] 2.58% | Potency [2] | outcome [3] | Potency [5] | Potency [6] | Potency [7] | Potency [8] | Potency [10] | Potency [11] | max response [13] 1.44% | activity change % (negative = inhibition) [14] 4.48% | activation [15] -0.139% | activation [16] 6.61% | max response [17] -0.258% | Potency [18] | max response [19] -5.89% | max response [20] -6.73% | Potency [21] | max response [22] 6.76%
10.2%: max response [12]
-5.29%: max response [9]

O=C(O)COc1ccc(Cl)cc1
18.4%: max response [9]
9.9%: max response [4]
0.278%: max response [12]
inactive: activation [1] -1.72% | Potency [2] | Potency [5] | Potency [6] | Potency [7] | outcome [23] | Potency [10] | Potency [11] | max response [13] -13.3% | activity change % (negative = inhibition) [14] -4.24% | activation [24] -0.56% | max response [17] -2.55% | Potency [18] | max response [19] 1.53% | max response [20] -5.08% | Potency [21] | max response [22] -5.77% | outcome [25]
